Test systems include SR leukemia; RPMI-8226 leukemia; OVCAR-8 ovarian; OVCAR-5 ovarian; OVCAR-4 ovarian; SK-OV-3 ovarian; IGROV1 ovarian; OVCAR-3 ovarian; HS 578T breast; T-47D breast; BT-549 breast; MDA-MB-435 melanoma; SW-620 colon; MCF7 breast; HCT-116 colon; HCC-2998 colon; KM12 colon; NCI/ADR-RES ovarian.
Holding throughout (assay): NCI-60 one-dose screen, 48 h (100 = growth as untreated, 0 = no growth, -100 = all killed)
Common to all, as to details: 10 µM unless noted

About 83,000 compounds went through this panel and 20% of them were active in at least one assay; those are over-represented in the sample as a whole.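 Values shown are percent growth following 48 h exposure of cells in 96-well plates to a single concentration of compound; below 10 was considered active.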 Values without a mark were called inactive. Active and inactive are the calls of the source.

For the compound `CSc1[nH]c2ncnc(N)c2c1C#N`, the growth in the assay with SR leukemia is 99.5%; with RPMI-8226 leukemia, 106%; with OVCAR-8 ovarian it was 115%; in the assay on OVCAR-5 ovarian, 87.4%; in the assay with OVCAR-4 ovarian, 94.2%; with SK-OV-3 ovarian, 92.7%. Also, the growth with IGROV1 ovarian was 92.4%; with OVCAR-3 ovarian, 125%; in the assay with HS 578T breast it was 130%; with T-47D breast, 97.3%; with BT-549 breast, 85.9%; in the assay with MDA-MB-435 melanoma, 102%. Further, the growth with SW-620 colon is 128%; with MCF7 breast, 100%; in the assay on HCT-116 colon it was 102%; with HCC-2998 colon, 108%; with KM12 colon, 122%.
As to `O=C(Nc1cccc2[nH]c(C(F)(F)F)nc12)c1ccc(Br)cc1F`, the growth was 18.5% in the assay on SR leukemia; 4.55% (active) in the assay on RPMI-8226 leukemia; 33.2% with OVCAR-8 ovarian; 98.9% in the assay with OVCAR-5 ovarian; 11.8% in the assay on OVCAR-4 ovarian; 65.1% in the assay on SK-OV-3 ovarian. The growth in the assay on IGROV1 ovarian is 42.2%; with OVCAR-3 ovarian, 24.4%; in the assay with HS 578T breast it was 70.4%; with NCI/ADR-RES ovarian, 10.8%; in the assay on BT-549 breast, 19.4%; with MDA-MB-435 melanoma, 26.9%. The growth is 41.6% with SW-620 colon; 27.1% in the assay with MCF7 breast; 22.7% in the assay with HCT-116 colon; 48.3% in the assay on HCC-2998 colon; 27% in the assay with KM12 colon.
As for `CCCCOc1ccc(NC(=O)n2nc(NC(C)=O)c3cc(NC(C)=O)ccc32)cc1`, the growth was 88.4% with SR leukemia; 76.9% with RPMI-8226 leukemia; 92.5% in the assay on OVCAR-8 ovarian; 114% in the assay on OVCAR-5 ovarian; 106% with OVCAR-4 ovarian; 117% with SK-OV-3 ovarian. For the same compound, the growth is 95.3% in the assay on IGROV1 ovarian; 98% in the assay with OVCAR-3 ovarian; 103% with HS 578T breast; 83.2% with T-47D breast; 81% in the assay with BT-549 breast; 121% with SW-620 colon. The growth with MCF7 breast is 91.9%; in the assay with HCT-116 colon, 88.8%; in the assay on HCC-2998 colon, 101%; in the assay on KM12 colon it was 111%.
With `Cc1ccc(Nc2nc(N)nc(Nc3ccc4ccccc4c3)n2)cc1`, the growth is 26.8% with SR leukemia; 48.2% in the assay on RPMI-8226 leukemia; 47.7% in the assay with OVCAR-8 ovarian; 79.9% in the assay with OVCAR-5 ovarian; 74.7% in the assay on OVCAR-4 ovarian; 58.4% in the assay on SK-OV-3 ovarian. Moreover, the growth in the assay with IGROV1 ovarian was 51.4%; in the assay on OVCAR-3 ovarian it was 8.67% (active); with HS 578T breast, 47%; in the assay with T-47D breast, 36.2%; with BT-549 breast, 48.1%; in the assay with MDA-MB-435 melanoma, 16.6%. In addition, the growth in the assay with SW-620 colon is 23.5%; in the assay on MCF7 breast, 29.6%; in the assay with HCT-116 colon, 21.8%; in the assay with HCC-2998 colon, 77.5%; with KM12 colon, 25.1%.
In the case of `C=C1C(=O)O[C@H]2[C@H]1CC/C(Cn1cc(Cc3c[nH]c4ccccc34)nn1)=C\CC[C@@]1(C)O[C@@H]21`, the growth in the assay on SR leukemia is -5.78% (active); with RPMI-8226 leukemia it was -26% (active); in the assay with OVCAR-8 ovarian it was 0.832% (active); in the assay on OVCAR-5 ovarian, 76.2%; in the assay on OVCAR-4 ovarian it was 43.8%; in the assay with SK-OV-3 ovarian, 97.1%. Further, the growth with IGROV1 ovarian was 40.2%; in the assay on OVCAR-3 ovarian, -28.3% (active); in the assay on HS 578T breast, 73.5%; in the assay on NCI/ADR-RES ovarian, 85.8%; in the assay on T-47D breast, 1.32% (active); in the assay on MDA-MB-435 melanoma it was 13.6%. Further, the growth in the assay on SW-620 colon is -58.7% (active); in the assay on MCF7 breast, -61.2% (active); in the assay on HCT-116 colon it was -89.5% (active); with HCC-2998 colon it was 61.5%; in the assay with KM12 colon, 67.2%.
On to `COc1cnc2c(c1)C(=O)c1c-2n(CCCN2CCCC2)c(=O)c2cc([N+](=O)[O-])ccc12`, for which the growth was -1.06% (active) in the assay with SR leukemia; -34.1% (active) with RPMI-8226 leukemia; -37.2% (active) in the assay on OVCAR-8 ovarian; -28.4% (active) in the assay on OVCAR-5 ovarian; 10.4% in the assay on OVCAR-4 ovarian; -9.51% (active) with SK-OV-3 ovarian. Further, the growth with IGROV1 ovarian is -5.7% (active); in the assay with OVCAR-3 ovarian it was -72.4% (active); with HS 578T breast it was 35.1%; in the assay on T-47D breast, 24.5%; with MDA-MB-435 melanoma it was 2.83% (active); in the assay with SW-620 colon, -19.3% (active). The growth with MCF7 breast was 3.81% (active); in the assay with HCT-116 colon, -67.5% (active); in the assay on HCC-2998 colon, 16.2%; in the assay on KM12 colon, -33.3% (active).
Turning to `O=C(Nc1cccc2c1C(=O)c1cccc(Nc3cccc4c3C(=O)c3cccc(NC(=O)c5ccccc5)c3C4=O)c1C2=O)c1ccccc1`, the growth in the assay with SR leukemia is 101%; with RPMI-8226 leukemia, 107%; in the assay on OVCAR-8 ovarian, 96.1%; in the assay on OVCAR-5 ovarian it was 114%; in the assay with OVCAR-4 ovarian, 118%; in the assay with IGROV1 ovarian, 75.6%. Also, the growth was 123% in the assay with OVCAR-3 ovarian; 105% in the assay on NCI/ADR-RES ovarian; 116% with T-47D breast; 113% with BT-549 breast; 104% with MDA-MB-435 melanoma; 109% in the assay with SW-620 colon. The growth is 107% in the assay on MCF7 breast, 109% in the assay on HCT-116 colon, 114% in the assay on HCC-2998 colon and 114% with KM12 colon.
`COc1ccc(C2CC(=O)Nc3c2c(C)nn3-c2nc3ccccc3[nH]2)cc1` (centres undefined): the growth with SR leukemia was -36% (active); with RPMI-8226 leukemia, 20.4%; in the assay with OVCAR-8 ovarian it was 108%; in the assay on OVCAR-5 ovarian, 112%; in the assay with OVCAR-4 ovarian it was 121%; in the assay with IGROV1 ovarian it was 12.6%. Moreover, the growth in the assay on OVCAR-3 ovarian is 18.3%; with HS 578T breast, 61.7%; in the assay on NCI/ADR-RES ovarian, 96.3%; in the assay on T-47D breast, 111%; with BT-549 breast it was 113%; with MDA-MB-435 melanoma, 99.9%. Also, the growth in the assay with SW-620 colon was 48.2%; with HCT-116 colon, 108%; with HCC-2998 colon, 112%; in the assay with KM12 colon it was 30.4%.
As to `Cc1ccc2c(c1)n([O-])c1cc(Cl)ccc1[n+]2=O`, the growth with SR leukemia is 5.98% (active); in the assay on RPMI-8226 leukemia it was 104%; in the assay on OVCAR-8 ovarian, 108%; in the assay with OVCAR-5 ovarian, 102%; in the assay with OVCAR-4 ovarian, 82.6%; in the assay with IGROV1 ovarian, 101%. Moreover, the growth in the assay on OVCAR-3 ovarian is 92.6%; with HS 578T breast it was 135%; in the assay on NCI/ADR-RES ovarian, 104%; in the assay with T-47D breast it was 93.9%; with BT-549 breast it was 108%; with MDA-MB-435 melanoma, 96.8%. For the same compound, the growth in the assay with SW-620 colon is 119%; in the assay on MCF7 breast it was 108%; with HCT-116 colon, 84.2%; in the assay with HCC-2998 colon, 120%; in the assay with KM12 colon, 105%.

Source of the values: PubChem BioAssay (NCI).
